CRFR2-BP antag: antagonists of CRF-binding protein/CRF-R2 receptor complex | inhibition, % at 11.8 µM | actives 0.59% (n = 350,000) | HEK293 CRF-R2/CRF-BP, CRF-induced calcium fluorescence;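 active = inhibition of the ligand-induced calcium signal above about 50% at the single tested concentration, limit read from the data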
NadD inh: blocks S. aureus nicotinate mononucleotide adenylyltransferase; inhibition, % at 20 µM; purified NadD enzyme, colorimetric absorbance read-out; actives 0.78% (n = 360,000); in the data active = inhibition above about 26%
CendR NRP1 mod: NRP-1/CendR interaction modulation. O14786. FAM-RPARPAR peptide binding to NRP-1, fluorescence polarization. inhibition, % at 25 µM. actives 0.85% (n = 360,000). AID 602438;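 active = inhibition or corrected inhibition above about 18%, plus a signal ratio from 0.5 to 1.5, limit read from the data, passing the limit was not always enough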
Target sequence (O14786 whole entry, looked up): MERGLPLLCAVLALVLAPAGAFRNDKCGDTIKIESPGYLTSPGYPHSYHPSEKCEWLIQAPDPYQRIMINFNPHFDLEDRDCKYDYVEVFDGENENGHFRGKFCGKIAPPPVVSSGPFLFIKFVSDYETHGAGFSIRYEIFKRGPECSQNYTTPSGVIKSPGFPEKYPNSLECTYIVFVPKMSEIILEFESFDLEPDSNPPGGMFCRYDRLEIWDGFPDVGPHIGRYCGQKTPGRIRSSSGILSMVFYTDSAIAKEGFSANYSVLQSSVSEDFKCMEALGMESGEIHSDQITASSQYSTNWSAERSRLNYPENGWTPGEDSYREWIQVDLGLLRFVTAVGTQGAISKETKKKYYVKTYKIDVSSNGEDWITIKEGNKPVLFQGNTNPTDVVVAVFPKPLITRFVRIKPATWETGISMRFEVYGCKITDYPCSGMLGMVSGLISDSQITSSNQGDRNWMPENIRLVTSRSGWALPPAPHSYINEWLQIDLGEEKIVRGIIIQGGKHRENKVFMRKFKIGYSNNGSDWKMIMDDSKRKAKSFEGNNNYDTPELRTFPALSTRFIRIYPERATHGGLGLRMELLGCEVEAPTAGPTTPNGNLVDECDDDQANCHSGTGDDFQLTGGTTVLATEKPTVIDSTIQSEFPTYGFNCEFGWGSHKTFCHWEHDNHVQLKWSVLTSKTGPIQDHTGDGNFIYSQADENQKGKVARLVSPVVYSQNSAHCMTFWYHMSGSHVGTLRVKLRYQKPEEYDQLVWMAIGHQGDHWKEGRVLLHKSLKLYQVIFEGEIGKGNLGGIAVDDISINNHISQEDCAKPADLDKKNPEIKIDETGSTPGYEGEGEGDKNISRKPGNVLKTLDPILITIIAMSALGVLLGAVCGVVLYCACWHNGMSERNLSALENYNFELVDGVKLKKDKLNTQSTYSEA
Myeloid diff 2: myeloid differentiation induction | ER-HoxA9 myeloid progenitors, lysozyme-GFP differentiation, flow cytometry | calls only at 10 µM | actives 1% (n = 360,000) | AID 624256;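 active = normalized GFP-positive differentiation at or above the plate's own cutoff, the solvent-only control mean plus 3 SD; inconclusive = no clear call, values can overlap the other calls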;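 also: cells exposed to compound for four days before flow analysis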
FAS-TE inh: inhibitors of human fatty acid synthase thioesterase domain. actives 0.67% (n = 360,000). AID 602261. inhibition, % at 15 µM. recombinant FAS-TE, OMFH fluorogenic substrate, fluorescence endpoint;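 active = compounds whose normalised, plate-corrected inhibition of enzyme fluorescence in the single-dose primary screen is 50% or more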;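 also: 0% = DMSO with enzyme and 100% = substrate without enzyme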
* hit, by the source's call; i = inactive; ? = inconclusive; . = no result given; + = active, no number. Shown are actives, neighbours in structure and some others; about 3.6% of the full set was active somewhere.

SMILES	CRFR2-BP antag	NadD inh	CendR NRP1 mod	Myeloid diff 2	FAS-TE inh
CCN1CCN(C(c2cccs2)C(C)NC(=O)c2ccccc2F)CC1 (stereo not drawn)	6	0	25*	i	-8
O=C(O)CN=C(Nc1cc(Cl)cc(Cl)c1)NC(c1ccccc1)c1ccccc1	.	12	-6	i	10
COc1ccc2c(c1)CO[C@]21O[C@H](CCO)C[C@H](O)[C@H]1O	.	-2	11	i	-3
COc1ccc(-c2nn(-c3ccccc3)cc2/C=C2/SC(=S)N(CCC(=O)O)C2=O)cc1	11	25	-106	i	-18
CC(C)Nc1nc(NCCOc2ccccc2Cl)c2sc(-c3ccccc3)cc2n1	.	29	14	i	-7
COc1ccc(-c2ccc3c(c2)S(=O)(=O)c2cccc(C(=O)N4CCN(c5ccc(Cl)cn5)CC4)c2C3=O)cc1OC	8	28	-6	i	5
Cc1noc(/C=C/c2ccco2)c1S(=O)(=O)N1CCC(C(=O)NC(C)c2ccccc2)CC1 (stereo not drawn)	-11	8	-27	+	15
N#C/C(=N\Nc1cccc([N+](=O)[O-])c1)C(=O)c1ccc(Br)cc1	52*	14	9	i	20
COc1ccccc1NS(=O)(=O)c1cc(NC(=O)C(C)C)ccc1N1CCCCC1	-2	10	10	i	32
Cc1sc2ncn(CC(=O)N3CCN(c4ccccn4)CC3)c(=O)c2c1S(=O)(=O)N1CCCCC1	7	1	31*	i	8
CC(=O)Nc1sc2c(c1C#N)CC(C)(C)NC2(C)C	-12	-2	8	+	-8
O=C1NC(=S)S/C1=C\c1coc2ccc(O)cc2c1=O	96*	1	-176	i	25
O=C(O)c1cccc(-n2c(/C=C/c3ccccc3)nc3ccccc3c2=O)c1	16	0	0	i	-2
O=C1[C@H]2[C@@H](/C=C/c3ccccc3)N3C(=O)CN(Cc4ccccn4)C(=O)[C@@]3(Cc3ccccc3)[C@H]2C(=O)N1c1ccccc1	5	8	-10	i	-4
COc1cc(C(=O)N=c2sccn2C)c([N+](=O)[O-])cc1OC	2	4	18	i	-4
CCOc1ccc(N(CC(=O)NC2CCC(C)CC2)S(=O)(=O)c2c(C)noc2C)cc1 (stereo not drawn)	62*	-12	6	i	-2
Cc1nn(Cc2ccccc2Cl)c(C)c1NC(=O)CCCn1nc([N+](=O)[O-])c(Cl)c1C	17	1	-3	i	39
CCc1ccc([C@@H]2C[C@H]3CN(Cc4ccccc4OC)C(=O)[C@]34CCCN24)cc1	-6	1	-12	i	1
O=C(Cc1c(F)cccc1Cl)NNC(=S)Nc1ccc(S(=O)(=O)Nc2ncccn2)cc1	22	1	-2	i	-4
Cc1ccc(C(=O)CN2C(=O)C(=O)N(Cc3ccccc3)C2=O)cc1	-27	-8	4	i	-1
Cc1cccc2cc3c(N)c(C(=O)N4CCc5ccccc54)sc3nc12	-10	20	-74	+	-25
COCc1nnc(NC(=O)C(C)C)s1	21	3	26*	i	-4
CSc1ccccc1NC(=O)COc1nsnc1N1CCOCC1	22	-5	5	+	-6
O=C(C1CCCCC1)N1C[C@H](n2cc(C3CC3)nn2)[C@@H](O)C[C@@H]1c1ccc(Cl)cc1	9	3	-8	i	-8
COc1ccc(-c2csc(Nc3cccnc3)n2)cc1	2	-6	25*	i	-4
SMILES	CRFR2-BP antag	NadD inh	CendR NRP1 mod	Myeloid diff 2	FAS-TE inh
CCOc1cc(/C=C(/C#N)C(=O)Nc2ccc(O)cc2)cc(Br)c1O	-81	-2	-243	?	2
c1ccc(-c2cc3nc(NCc4cccs4)nc(NCc4ccc5occc5c4)c3s2)cc1	.	17	1	i	0
O=C(Nc1ncn[nH]1)C(F)(F)C(F)F	4	-6	-5	i	-7
Cc1cccc(/C=N/c2sc3c(c2C(=O)OC(C)(C)C)CCN(C)C3)c1O	-22	-14	31*	i	8
Cc1cccn2c(=O)c3cc(C(=O)NC4CCCCC4C)n(C)c3nc12 (stereo not drawn)	-2	0	4	+	6
C[C@@H]1CN([C@H](C)CO)C(=O)CCCn2nncc2CO[C@H]1CN(C)C(=O)Nc1cccc(Oc2ccccn2)c1	-11	-1	-9	i	-7
COc1cc(C)ccc1S(=O)(=O)NC(=O)C1(C)CCN1C(=O)Cc1ccc(Cl)cc1Cl (stereo not drawn)	.	5	2	+	-8
Cc1ccc(-c2nnn(CC(=O)N(CC(=O)NC3CCCC3)c3ccc(F)c(Cl)c3)n2)o1	8	-4	-2	i	11
CN(C)c1ccc(/C=N/n2c(C3CCCCC3)n[nH]c2=S)cc1	-9	4	5	i	11
CCCOc1ccc(CNC(=O)c2ccc3c(c2)N(CC)CCS3)cc1	46	0	6	+	24
Cc1csc(NC(C)c2nc3cc(C(F)(F)F)ccc3n2CCOCCO)n1 (stereo not drawn)	-3	-4	33*	i	-6
Cc1cccc(C(=O)N2c3ccccc3C(=O)OC2c2ccc3c(c2)OCO3)c1 (stereo not drawn)	75*	1	0	i	15
C=CCN(CC=C)C(=O)C1CC(=O)N(c2ccc(Br)cc2)C1 (stereo not drawn)	-13	1	30*	i	-5
CC1(C)C(O)=C(c2nc3ccccc3[nH]2)C(=N)N1c1ccccc1	-8	-1	-9	+	-8
Nc1ccc2nc(-c3cccc(-c4nc5ccc(N)cc5[nH]4)n3)[nH]c2c1	24	13	-1	+	3
COC(=O)c1cc(OC)c(OC)cc1NC(=O)c1c(-c2ccccc2Cl)noc1C	63*	-2	-12	i	22
Cc1ccc(C(=O)NCc2cccnc2)o1	84*	2	2	i	-5
c1ccc(C2=Nn3c(nnc3-c3n[nH]c4c3CCC4)SC2)cc1	8	5	13	i	-3
O=S(=O)(c1cccs1)N1CCCCC1	2	4	35*	i	-4
COc1ccc(NC(=S)Nn2cnnc2)c(OC)c1	5	2	44*	i	-6
O=C(CSc1ccsc1[N+](=O)[O-])N1CCN(c2ccc(Cl)cc2)CC1	32	6	-10	+	10
C[C@@H]1CC=C[C@H]2[C@H]1C(=O)N(Cc1ccccc1)[C@H]2c1ccc(/C=C/c2ccccc2)cc1F	-2	2	29*	i	20
COc1ccc([C@@H]2[C@@H]3C(=O)N(C(C)(C)C)C(=O)[C@@H]3[C@]3(Cc4ccccc4)C(=O)N(c4ccc(OC)cc4)C(=O)N23)cc1	8	-1	5	i	12
COc1ccc(C(=O)c2coc3c2C(=O)C(=O)c2ccccc2-3)cc1	-3	-1	25*	i	25
COc1ccc2c(/C=C/c3cc[n+](C)cc3)c[nH]c2c1	-7	3	-162	+	-9
